PubChem BioAssay (NCATS)
Records with an inconclusive call do not appear. Activity calls are given as the source filed them. Unless noted, calls follow the shape of the dose curve; as a rule, active = well fitted curve in the direction sought with a large enough effect; inconclusive = small, poorly fitted or top-dose-only effect, or another doubt; inactive = no such curve, though single readings can be large; an effect the other way counts as inactive or inconclusive.

Columns and labels:
[1] = molecular target: DNA repair nuclease/redox regulator APEX1 (Homo sapiens) (UniProt P27695); test: qHTS Validation Assay for Inhibitors of the Human Apurinic/apyrimidinic Endonuclease 1 (APE1) (AID 1705; also: potency is read from the fitted curve at half-maximal effect)
DNA repair nuclease/redox regulator APEX1 (Homo sapiens), sequence (P27695 whole entry, looked up): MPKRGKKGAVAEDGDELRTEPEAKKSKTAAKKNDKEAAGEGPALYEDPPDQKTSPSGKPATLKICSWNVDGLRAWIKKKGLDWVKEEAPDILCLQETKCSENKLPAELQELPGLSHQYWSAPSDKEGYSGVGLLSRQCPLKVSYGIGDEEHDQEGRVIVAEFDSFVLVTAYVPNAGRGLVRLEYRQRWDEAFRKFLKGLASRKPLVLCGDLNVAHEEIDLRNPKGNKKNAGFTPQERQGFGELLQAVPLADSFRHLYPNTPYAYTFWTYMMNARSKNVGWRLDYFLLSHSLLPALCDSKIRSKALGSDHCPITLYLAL
Summary of the method: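 Fluorogenic double-stranded THF abasic-site substrate (5'-TAMRA/3'-BHQ-2), 50 nM final. Enzyme preincubated with compound 15 min at room temperature, then substrate added. Kinetic fluorescence (ex 525/em 598 nm) read three times at 60 s intervals; activity taken as third-minus-first read difference.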

[2] = qHTS for differential inhibitors of proliferation of Plasmodium falciparum line 7G8 (AID 1815);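 also: parasite growth measured after three days of incubation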; also: potency is read from the fitted curve at half-maximal effect
[3] = qHTS for differential inhibitors of proliferation of Plasmodium falciparum line GB4 (AID 1816); conditions: Potency: Plasmodium falciparum GB4 proliferation inhibition;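 also: parasite growth measured after 72 h incubation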; also: potency is read from the fitted curve at half-maximal effect
[4] = qHTS for differential inhibitors of proliferation of Plasmodium falciparum line 3D7 (AID 1876); also: potency is read from the fitted curve at half-maximal effect
[5] = qHTS for differential inhibitors of proliferation of Plasmodium falciparum line Dd2 (AID 1882); conditions: Potency: Plasmodium falciparum Dd2 proliferation inhibition; also: nearly all actives have a fitted effect of over 65% in size; also: potency is read from the fitted curve at half-maximal effect
Summary of the method: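 Dd2-infected erythrocytes (0.3% parasitemia, 2.5% hematocrit final) incubated with compound 72 h at 37 C, 5% CO2; lysed with saponin/Triton buffer containing SYBR Green I, incubated overnight in the dark, then read by fluorescence (485/535 nm). Normalized to 0.29 uM artemisinin and DMSO.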

[6] = qHTS for differential inhibitors of proliferation of Plasmodium falciparum line W2 (AID 1883); conditions: Potency: Plasmodium falciparum W2 proliferation inhibition;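 also: potency is read from the fitted curve at half-maximal effect; parasites grown with compound for 72 h before lysis and staining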
[7] = Cell Viability - LYMP2-017 (AID 972); also: nearly all actives have a fitted effect of over 55% in size; also: potency is read from the fitted curve at half-maximal effect
Summary of the method: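 LYMP2-017 human lymphoblastoid cells (2500/well) settled 5 hr at 37 C, then exposed to compound 24 hr at 37 C in complete medium. Viability taken as intracellular ATP by CellTiter-Glo luminescence after 30 min at RT; AC50 from Hill fits.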

[8] = Cell Viability - LYMP2-002 (AID 977)
Summary of the method: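 Luminescent ATP readout (CellTiter-Glo, 30 min room temperature) after 24 h compound exposure at 37 C of a human lymphoblastoid line, 2500 cells/well. AC50 values derived by standard Hill fitting of qHTS concentration-response data.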

[9] = Cell Viability - LYMP2-016 (AID 984); also: nearly all actives have a fitted effect of over 55% in size
Summary of the method: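 Human lymphoblastoid LYMP2-016 cells, 2500 per well, treated with compounds for 24 h at 37 C. Viability read as intracellular ATP by CellTiter-Glo luminescence after 30 min at room temperature; AC50 from Hill fits of concentration-response.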

[10] = Cell Viability - LYMP2-024 (AID 988); also: nearly all actives have a fitted effect of over 60% in size; also: potency is read from the fitted curve at half-maximal effect
Summary of the method: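 Human lymphoblastoid LYMP2-024 cells (2500/well) rested 5 hr, then treated with compound for 24 hr at 37 C in complete medium. Viability was measured as intracellular ATP by CellTiter-Glo luminescence. AC50 values came from Hill-equation fits.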

[11] = Cell Viability - LYMP1-002 - Assay at 24 hr (AID 993)
Summary of the method: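 Human lymphoblastoid LYMP1-002 cells (2500/well) treated 24 h at 37 °C; viability as intracellular ATP by CellTiter-Glo luminescence. Tetraoctylammonium bromide as positive control; AC50 from Hill-equation fits of qHTS concentration-response.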

[12] = qHTS assay to identify small molecules that stimulate interleukin-8 (IL-8) secretion (AID 651758; active = well fitted activation curve with a large enough effect in the signal ratio; the % refers to the signal ratio; also: potency is read from the fitted curve at half-maximal effect)
Summary of the method: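 THP-1, 2000 cells/well; cpd 16 h, 37 C; add cryptate + XL665 anti-IL-8 Abs; RT 1-3 h; TR-FRET read.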

CP194 = test: qHTS profiling for inhibitors of Plasmodium falciparum proliferation (AID 504749); also: nearly all actives have a fitted effect of over 60% in size; also: potency is read from the fitted curve at half-maximal effect; conditions: P. falciparum in erythrocytes, SYBR Green DNA, 72 h; series mostly up to 28.7 µM
Summary of the method: (§1)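 Parasite proliferation within erythrocytes, 72 h exposure. Endpoint: SYBR Green I fluorescence after overnight lysis at room temperature. Controls: 0.29 uM artemisinin, DMSO.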

CP201 = test: as above; conditions: P. falciparum in erythrocytes, SYBR Green DNA, 72 h; series mostly up to 28.7 µM
Summary of the method: as §1

CP215 = test: as above; conditions: P. falciparum in erythrocytes, SYBR Green DNA, 72 h; series mostly up to 28.7 µM
Summary of the method: as §1

CP266 = test: as above; conditions: P. falciparum in erythrocytes, SYBR Green DNA, 72 h; series mostly up to 12.8 µM
Summary of the method: as §1

CP268 = test: as above; conditions: P. falciparum in erythrocytes, SYBR Green DNA, 72 h; series mostly up to 28.7 µM
Summary of the method: as §1

CP325 = test: as above; conditions: P. falciparum in erythrocytes, SYBR Green DNA, 72 h; series mostly up to 28.7 µM
Summary of the method: as §1

DIV14 = test: as above; conditions: P. falciparum in erythrocytes, SYBR Green DNA, 72 h; series mostly up to 28.7 µM
Summary of the method: as §1

PC26 = test: as above; conditions: P. falciparum in erythrocytes, SYBR Green DNA, 72 h; series mostly up to 28.7 µM
Summary of the method: as §1

Measured: Potency

CCCN1CCc2cc(O)cc3c2C1Cc1ccc(O)c(O)c1-3 (centres undefined)
inactive: [1]
active: [2] 5.01 µM | [3] 3.16 µM | [4] 2.51 µM | [5] 8.91 µM | [6] 3.55 µM

CCc1c(C(=O)OC)ncc2[nH]c3cc(OC)c(OC)cc3c12
inactive: [5]
active: [1] 6.31 µM | [2] 7.94 µM | [3] 12.6 µM | [4] 12.6 µM | [6] 7.94 µM

CNCC[C@@H](Oc1ccc(C(F)(F)F)cc1)c1ccccc1
active: [6] 4.47 µM
inactive: [1]

C[C@]12CC[C@H](O)CC1=CCC1C2CC[C@]2(C)C(=O)CC[C@@H]12 (some centres undefined)
inactive: [1] | [2] | [3] | [4] | [5]

ClC(Cl)=C(c1ccc(Cl)cc1)c1ccc(Cl)cc1
inactive: [7] | [8] | [9] | [10] | [11] | [12]

CCCN1CCc2cccc3c2C1Cc1ccc(O)c(O)c1-3 (centres undefined)
active: [2] 2.24 µM | [3] 2 µM | [4] 2.51 µM | [5] 3.16 µM | [6] 2 µM
inactive: [1]

CCNc1nc(Cl)nc(NC(C)C)n1
inactive: [7] | [8] | [9] | [10] | [11] | [12]

C=CCc1ccc2c(c1)OCO2
inactive: [7] | [8] | [9] | [10] | [11] | [12]

O=C(OC1CCN(CCCl)CC1)C(c1ccccc1)c1ccccc1
active: [2] 7.94 µM | [3] 5.62 µM | [4] 12.6 µM | [5] 7.08 µM | [6] 2.24 µM
inactive: [1]

O=C(O)COc1ccc(Cl)cc1Cl
inactive: [7] | [8] | [9] | [10] | [11]

CC(C)C[C@H]1C(=O)N2CCCC2[C@]2(O)O[C@](NC(=O)[C@@H]3C=C4c5cccc6[nH]c(Br)c(c56)C[C@H]4N(C)C3)(C(C)C)C(=O)N12 (some centres undefined)
active: [2] 0.891 µM | [3] 1.78 µM | [4] 2 µM | [5] 2 µM | [6] 1.26 µM

CNC(=O)O/N=C/C(C)(C)SC
inactive: [7] | [8] | [9] | [11] | [12]

C=CCc1ccc(OC)cc1
inactive: [7] | [8] | [9] | [10] | [11]

CC(C)[C@@]1(NC(=O)[C@@H]2C[C@@H]3c4cccc5[nH]cc(c45)C[C@H]3N(C)C2)O[C@@]2(O)C3CCCN3C(=O)[C@H](Cc3ccccc3)N2C1=O (some centres undefined)
inactive: [1]
active: [2] 0.316 µM | [3] 1.12 µM | [4] 1 µM | [5] 1.41 µM | [6] 0.891 µM

CCNC[C@H](O)c1cccc(O)c1
inactive: CP194 | CP201 | CP215 | CP266 | CP268 | CP325 | DIV14 | PC26

C[C@@]12CC[C@H]3[C@@H](CC[C@@H]4C[C@H]5S[C@H]5C[C@]43C)[C@H]1CC[C@H]2O
inactive: CP194 | CP201 | CP215 | CP266 | CP268 | CP325 | DIV14 | PC26

C[N+]1([O-])[C@@H]2CC(OC(=O)[C@@H](CO)c3ccccc3)C[C@@H]1[C@H]1O[C@H]12 (some centres undefined)
inactive: CP194 | CP201 | CP266 | CP268 | CP325 | DIV14 | PC26

C/C=C/c1ccc2c(c1)OCO2
inactive: [7] | [8] | [9] | [10] | [11]

CC(C)c1c(CN(C)[C@@H](C)Cc2ccccc2)n(C)n(-c2ccccc2)c1=O
inactive: CP194 | CP201 | CP215 | CP266 | CP268 | CP325 | DIV14 | PC26

ClC1=C(Cl)C2(Cl)C3C(Cl)C=CC3C1(Cl)C2(Cl)Cl (centres undefined)
inactive: [9] | [10]
active: [12] 26.6 µM

CCc1cccc(CC)c1N(COC)C(=O)CCl
active: [10] 50.1 µM
inactive: [11]

C[C@H]1CN(C2CCC(C#N)(c3ccc(F)cc3)CC2)CC[C@@]1(C(=O)O)c1ccccc1 (some centres undefined)
inactive: CP194 | CP201 | CP215 | CP266 | CP268 | CP325 | DIV14 | PC26

O=S1OCC2C(CO1)C1(Cl)C(Cl)=C(Cl)C2(Cl)C1(Cl)Cl (centres undefined)
active: [12] 66.8 µM

CC(=O)O[C@H]1CC[C@@]2(C)C(=CC[C@@H]3[C@H]2CC[C@]2(C)C(=O)CC[C@H]32)C1
inactive: CP194 | CP201 | CP215 | CP266 | CP268 | CP325 | DIV14 | PC26

C[C@H](N)[C@@H](O)c1ccccc1
inactive: CP194 | CP201 | CP215 | CP266 | CP268 | CP325 | DIV14 | PC26

COc1ccc2c(c1OC)CN1CCc3cc4c(cc3[C@H]1C2)OCO4
active: CP215 2.03 µM | DIV14 2.56 µM

ClC1=C(Cl)C2(Cl)C3C4C=CC(C4)C3C1(Cl)C2(Cl)Cl (centres undefined)
active: [12] 42.2 µM

C#CCN(C)[C@@H](C)Cc1ccccc1
inactive: CP194 | CP201 | CP215 | CP266 | CP268 | CP325 | PC26

CCOCN(C(=O)CCl)c1c(C)cccc1CC
active: [7] 50.1 µM
inactive: [8] | [12]
